ERp5 inh = inhibitors of ERp5-driven insulin aggregation, primary screen, biochemical, turbidity, absorbance 650 nm, single point. 90 min. Protein disulfide-isomerase A6 (Homo sapiens), Q15084. 0.05% of 350,000 active. inhibition, % at 9.99 µM;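 active = mean replicate inhibition above about 25%, with every replicate also reaching it, limit read from the data, passing the limit was not always enough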
PDI turbidity = inhibitors of human PDI, primary screen, biochemical, turbidity, single point, plate reader; Protein disulfide-isomerase (Homo sapiens), P07237; PDI insulin aggregation turbidity, A650, 90 min; inhibition, % at 10 µM; 0.052% of 350,000 active; AID 588391, 2011;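 active = mean inhibition across replicates of 30% or more, whatever share of single replicates reach that level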
Target sequence (P07237 whole entry, looked up): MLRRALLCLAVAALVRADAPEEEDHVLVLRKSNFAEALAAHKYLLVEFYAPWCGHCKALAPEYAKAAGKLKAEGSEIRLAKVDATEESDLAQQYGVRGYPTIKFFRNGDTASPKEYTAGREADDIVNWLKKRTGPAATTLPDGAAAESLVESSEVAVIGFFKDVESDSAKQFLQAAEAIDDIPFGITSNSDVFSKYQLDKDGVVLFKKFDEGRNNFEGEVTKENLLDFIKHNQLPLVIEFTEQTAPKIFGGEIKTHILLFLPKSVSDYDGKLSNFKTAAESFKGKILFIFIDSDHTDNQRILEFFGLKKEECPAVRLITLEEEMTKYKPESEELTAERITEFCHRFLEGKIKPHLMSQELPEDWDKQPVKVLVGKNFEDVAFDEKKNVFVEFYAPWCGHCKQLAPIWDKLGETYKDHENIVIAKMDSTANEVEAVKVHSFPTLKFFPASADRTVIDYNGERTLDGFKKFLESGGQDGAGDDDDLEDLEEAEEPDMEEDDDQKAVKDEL
Efflux pump mplx = inhibitors of Candida efflux pumps in yeast, primary screen, S. cerevisiae, Nile Red, multiplex; S. cerevisiae Candida pump triplex; inhibition, % at 10 µM; 0.44% of 330,000 active;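 active = plate passing quality check with inhibition over a set limit, or well fluorescence over plate mean plus 4 SD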;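 also: Nile Red retained in pooled yeast measured as flow cytometry median fluorescence; 0% = buffer negative control and 100% = Enniatin B positive control; higher means more Nile Red kept so more efflux inhibition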
Rtt109 Vps75 = inhibitors of C. albicans Rtt109/Vps75 HAT, primary screen, biochemical, ThioGlo CoA-SH fluorescence, plate reader. Histone acetyltransferase RTT109 (Candida albicans (strain SC5314 / ATCC MYA-2876)), …. purified Rtt109/Vps75, 4 h. inhibition, % at 34.9 µM. 0.16% of 330,000 active. AID 540336, 2011;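 active = inhibition of at least 50% in every replicate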
PvdQ inh = P. aeruginosa PvdQ acylase inhibitors, primary screen, biochemical, fluorescence, plate reader and imaging, single point. PvdQ acylase [Pseudomonas aeruginosa LESB58]. purified PvdQ acylase. inhibition, % at 10 µM. 0.063% of 340,000 active. AID 488965, 2010; in the data active = inhibition above about 30%, passing the limit was not always enough;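 also: 0% = vehicle neutral wells and 100% = reference inhibitor wells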
Cmpd fluor yeast = compound fluorescence in yeast efflux pump counter-screen | shares compounds with Efflux pump mplx | S. cerevisiae AD/pABC3, flow cytometry | fluorescence ratio to DMSO, % at 10 µM | 4% of 1,700 active;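 active = fluorescence ratio to DMSO above its plate's cutoff, the plate mean ratio plus 5 SD, cut at about 210% in these data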;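 also: unstained yeast with no Nile Red so the signal is compound autofluorescence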
CaMdr1 efflux inh = inhibitors of Candida albicans Mdr1 efflux, confirmation, flow cytometry, singleplex, Cherry Pick1 set; shares compounds with Efflux pump mplx; S. cerevisiae AD/CaMDR1, Nile Red efflux; inhibition, % at 10 µM; 1% of 1,700 active; in the data active = inhibition above about 26%;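 also: 0% = DMSO vehicle and 100% = reference inhibitor; higher means more Nile Red retained so more efflux inhibition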
CaCdr2 efflux inh = inhibitors of Candida albicans Cdr2 efflux pump, confirmation, S. cerevisiae AD/CaCDR2, flow cytometry, cherry pick 1, singleplex; Nile Red retention ratio vs DMSO, % at 10 µM; AID 588520, 2011; shares compounds with Efflux pump mplx; Nile Red retention; 4% of 1,700 active; in the data active = Nile Red retention ratio vs DMSO above about 190%;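 also: higher ratio means more blocking of Cdr2 efflux of the dye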
Cdr1 pump inh = inhibitors of Candida albicans Cdr1 efflux pump, confirmation, S. cerevisiae AD/CaCDR1, flow cytometry, cherry pick 1, singleplex; 1% of 1,700 active; inhibition, % at 10 µM; AID 588522, 2011; Nile Red efflux; shares compounds with Efflux pump mplx;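 active = inhibition above the screen-wide mean plus twice its standard deviation, cut at about 32% in these data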
* marks the source's active call; other numbers are inactive results; / = not tested or not shown; + = active, no number. The list is not random: actives were taken first. Their share in the collection is about 0.54%.

SMILES | ERp5 inh | PDI turbidity | Efflux pump mplx | Rtt109 Vps75 | PvdQ inh | Cmpd fluor yeast | CaMdr1 efflux inh | CaCdr2 efflux inh | Cdr1 pump inh
COc1ccccc1NC(=S)N1CCc2cc(OC)c(OC)cc2C1 | / | 22 | 0 | 0 | -3 | / | / | / | /
O=c1[nH][nH]c(-c2ccccc2O)c1C(C[N+](=O)[O-])c1ccccc1 (stereo not given) | / | -3 | 5.5* | 2 | -13 | 108 | 0 | 104 | 0
O=Cc1ccc(-n2cncn2)cc1 | 3 | 8 | 1.0* | / | -9 | 97 | 0 | 98 | 0
O=C(COC(=O)c1cc([N+](=O)[O-])ccc1N1CCCC1)Nc1ccccc1OC(F)F | 0 | 8 | / | -5 | -1 | / | / | / | /
Cn1c(=O)c(=O)n(C)c2cc(S(=O)(=O)N3CCc4ccccc43)ccc21 | / | 6 | 0.8* | -6 | -3 | 238 | 0 | 96 | 0
COc1ccc(S(=O)(=O)N[C@H]2C=C[C@H](CC(=O)NCCc3ccncc3)O[C@@H]2CO)cc1 | -1 | / | / | / | / | / | / | / | /
O=C(COC(=O)/C=C/c1cccc([N+](=O)[O-])c1)Nc1ccc(Cl)cn1 | -8 | -6 | 0 | 7 | 7 | / | / | / | /
CCCC(=O)N1CCC2(CC1)CN(C(=O)C1CC1)[C@H](CO)c1[nH]c3cc(OC)ccc3c12 | 0 | / | / | / | / | / | / | / | /
C[C@H](CO)N1C[C@H](C)[C@@H](CN(C)Cc2cccnc2)Oc2cc(Br)ccc2S1(=O)=O | -6 | / | / | / | / | / | / | / | /
COc1ccc(/C=N/NC(=O)c2nc(Cl)c(Cl)c(N)c2Cl)cc1COc1ccc(F)cc1F | / | -2 | 1.0* | -1 | -18 | 106 | 0 | 114 | 1
COc1ccc(C(C)=O)cc1CSc1nc2cc(C(=O)O)ccc2c(=O)n1Cc1ccccc1 | 2 | -1 | 5.8* | 18 | 7 | 98 | 0 | 108 | 0
Cc1ccc(-c2c[n+](CC(=O)Nc3ccccc3C)c3n2CCC3)cc1 | 0 | 1 | 0 | 16 | 1 | 103 | 0 | 92 | 0
C[C@H]1CN([C@@H](C)CO)C(=O)c2cc(-c3cccc(C#N)c3)cnc2O[C@@H]1CN(C)Cc1ccccc1 | -7 | / | / | / | / | / | / | / | /
CCn1ncc(Br)c1C(=O)Nc1sc2c(c1C(=O)OC)CCC2 | / | -6 | 0 | -12 | -15 | 98 | 0 | 112 | 0
C=CCN(C(=O)CCC(=O)Nc1cc(C)on1)C(C(=O)NC(C)(C)C)c1cccc(OC)c1OC (stereo not given) | / | 7 | 0 | 2 | 0 | / | / | / | /
O=c1[nH]c(S)c(/C=C2\C=Nc3ccccc32)s1 | 4 | -1 | 0.5* | / | / | 84 | 0 | 97 | 0
O=C(Nc1cccc(F)c1)N1C[C@@H]2[C@H](c3ccccc31)[C@H](CO)N2C(=O)c1cccnc1 | 4 | / | / | / | / | / | / | / | /
CCOC(=O)c1ccccc1NC(=O)c1cn(-c2ccc(OC)cc2)c(=O)c2ccccc12 | / | -4 | 15* | 0 | -4 | 94 | 0 | 101 | 0
COc1cc(/C=C(\C#N)c2ccccn2)ccc1OCc1ccc(Cl)cc1 | / | -1 | 6.7* | 4 | 1 | 97 | 0 | 112 | 0
CCOC(=O)CCS(=O)(=O)c1nc(-c2ccccc2)cc(C(F)(F)F)n1 | / | 3 | 0 | 24 | 9 | / | / | / | /
COc1ccc(C2c3ccc4ccccc4c3Oc3ncn(Cc4ccco4)c(=N)c32)cc1OC (stereo not given) | / | -13 | 0 | 6 | -6 | / | / | / | /
COc1ccc2c3c([nH]c2c1)[C@@H](CO)N(C(=O)c1cccnc1)CC31CN(C(=O)NC(C)C)C1 | 1 | / | / | / | / | / | / | / | /
CCOC(=O)c1nc(Nc2ccccc2C)c2ccccc2n1 | -2 | 7 | 0.9* | 4 | 3 | 104 | 0 | 109 | 0
O=C(Nc1ccc(S(=O)(=O)Nc2ccccn2)cc1)c1cccc(Br)c1 | 8 | -12 | 6.2* | -3 | -1 | 100 | 0 | 87 | 0
CCN(CC)c1ccc(/C=C2\CCC(/C=N/NC(=O)c3ccc(=O)n(C)c3)=C2N2CCOCC2)cc1 | 0 | 10 | 1.0* | / | -4 | 112 | 0 | 125 | 0
SMILES | ERp5 inh | PDI turbidity | Efflux pump mplx | Rtt109 Vps75 | PvdQ inh | Cmpd fluor yeast | CaMdr1 efflux inh | CaCdr2 efflux inh | Cdr1 pump inh
O=[N+]([O-])c1ccc(/C=N/Nc2ccccn2)cc1 | -4 | -12 | 0 | 2 | 18 | / | / | / | /
COc1ccccc1-c1sc2ccccc2c1-c1ccc(OCCN2CCCCC2)cc1 | / | 7 | 40* | 3 | -8 | 113 | 0 | 96 | 0
CC(C)(C)C1CCC(OC(=O)C[N+]2(C)CCCC2)CC1 (stereo not given) | 2 | 1 | 0.5* | 0 | -16 | 100 | 0 | 260* | 0
COc1ccc(-c2nnc(NC(=O)c3ccc(F)cc3)o2)cc1 | -2 | 0 | 1.0* | -9 | -9 | 100 | 0 | 125 | 0
CCOC(=O)N1CCN(C(=O)COc2cccc3c2CCN(Cc2ccccc2F)C3=O)CC1 | -5 | -2 | 2.7* | 7 | 15 | 113 | 0 | 106 | 0
CCOc1ccc(CCNC(=O)c2ccc(NC3=NC4CS(=O)(=O)CC4S3)cc2)cc1 (stereo not given) | 5 | 2 | 0 | -7 | -5 | / | / | / | /
Cc1cc(O)c(N)c(C)c1Cl | 0 | 2 | 0.8* | -8 | -10 | 110 | 0 | 92 | 0
O=C1/C(=C\c2ccccn2)SC(=S)N1Nc1ncc(C(F)(F)F)cc1Cl | / | -4 | 0 | -11 | -2 | / | / | / | /
COc1ccc(S(=O)(=O)N2C[C@@H](O)COC[C@H]3O[C@@H](CC(=O)NCCCN4CCOCC4)CC[C@@H]32)cc1 | 2 | / | / | / | / | / | / | / | /
CCC1Nc2ncnc(N3CCN(c4ccccn4)CC3)c2N(Cc2ccc(Cl)cc2)C1=O (stereo not given) | 4 | -2 | 0 | 1 | 1 | / | / | / | /
